Source: ChEMBL document CHEMBL1201862, “PubChem BioAssay data set” (2004)
Screen size: about 54,000 sequences; about 2,800 (5.2%) were called active. Rule as the data show it: active = GI50 up to about 1.1 µM and inactive = higher. A selection follows. Entries with a potency or affinity are not part of this list.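 96-well plates; 48 h exposure; 5 concentrations. Endpoints by linear interpolation between flanking doses. Not reached: highest tested concentration assigned. GI50 marks 50% less growth.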

Test system: NCI-H226
Assay: NCI tumour cell line growth inhibition, 48 h

Substance | GI50
cis-Bis[[(trimethylsilyl)methyl]amino]tetrachloroplatinum(IV), CHEMBL2146191 | 13.6 µM
CISPLATIN, CHEMBL11359 | 5.05 µM
[Bis(aminomethyl)dimethylsilane]tetrachloroplatinum(IV), CHEMBL2146190 | 4.49 µM
[Bis(aminomethyl)tetramethylenesilane]tetrachloropaltinum(IV), CHEMBL2146189 | 8.18 µM
[Bis(aminomethyl)tetramethylenesilane]dichloropaltinum(II), CHEMBL2146205 | 32.9 µM
mu-(1,7-nanodiamine-N,N')bis-(cis-aminedichloroplatimum (II)), CHEMBL2146215 | 1.07 µM
[Bis(aminomethyl)pentamethylenesilane]dichloropaltinum(II), CHEMBL2146202 | 1.43 µM
[Bis(aminomethyl)ethylmethylsilane]tetrachloroplatinum(IV), CHEMBL2146192 | 5.75 µM
[Bis(aminomethyl)diethylsilane]tetrachloroplatinum(IV), CHEMBL2146203 | 1.5 µM
[Bis(aminomethyl)pentamethylenesilane]tetrachloropaltinum(IV), CHEMBL2146204 | 3.88 µM
[Bis(aminomethyl)dimethylsilane]dichloroplatinum (II), CHEMBL2146201 | 35.8 µM
